Among the data in the supplement of paper PMC10849652 are log2 fold change values, retold here.

About 7,900 targets were measured; listed, in parts, are those with a hit and a random draw of the rest. About 0.6% of all pairs of compound and target were hits.

Sequence of UniProt P49840 (P49840 whole entry, looked up): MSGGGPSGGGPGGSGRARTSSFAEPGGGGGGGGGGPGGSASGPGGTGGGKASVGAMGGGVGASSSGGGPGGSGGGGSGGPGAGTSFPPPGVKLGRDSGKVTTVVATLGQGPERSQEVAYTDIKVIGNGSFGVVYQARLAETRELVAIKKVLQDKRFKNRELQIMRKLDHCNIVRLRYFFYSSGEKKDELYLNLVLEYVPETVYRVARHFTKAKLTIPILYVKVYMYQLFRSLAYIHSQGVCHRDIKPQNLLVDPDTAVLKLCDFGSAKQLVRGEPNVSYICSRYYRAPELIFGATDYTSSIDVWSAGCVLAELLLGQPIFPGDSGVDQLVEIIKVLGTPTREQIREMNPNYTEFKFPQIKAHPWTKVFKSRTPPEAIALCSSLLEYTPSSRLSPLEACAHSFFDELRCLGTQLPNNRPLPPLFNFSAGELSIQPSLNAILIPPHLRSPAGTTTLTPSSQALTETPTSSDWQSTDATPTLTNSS
Sequence of UniProt P62879 (P62879 whole entry, looked up): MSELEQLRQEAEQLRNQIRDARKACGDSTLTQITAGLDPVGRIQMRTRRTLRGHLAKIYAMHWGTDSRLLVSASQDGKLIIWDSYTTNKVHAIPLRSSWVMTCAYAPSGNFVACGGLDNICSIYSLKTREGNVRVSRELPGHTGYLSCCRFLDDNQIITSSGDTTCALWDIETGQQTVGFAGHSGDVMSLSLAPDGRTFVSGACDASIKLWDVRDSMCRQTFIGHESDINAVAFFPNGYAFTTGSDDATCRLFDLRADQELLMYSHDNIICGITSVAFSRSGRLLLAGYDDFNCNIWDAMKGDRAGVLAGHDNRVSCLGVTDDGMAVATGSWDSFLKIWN
Sequence of UniProt Q8TEQ6 (Q8TEQ6 whole entry, looked up): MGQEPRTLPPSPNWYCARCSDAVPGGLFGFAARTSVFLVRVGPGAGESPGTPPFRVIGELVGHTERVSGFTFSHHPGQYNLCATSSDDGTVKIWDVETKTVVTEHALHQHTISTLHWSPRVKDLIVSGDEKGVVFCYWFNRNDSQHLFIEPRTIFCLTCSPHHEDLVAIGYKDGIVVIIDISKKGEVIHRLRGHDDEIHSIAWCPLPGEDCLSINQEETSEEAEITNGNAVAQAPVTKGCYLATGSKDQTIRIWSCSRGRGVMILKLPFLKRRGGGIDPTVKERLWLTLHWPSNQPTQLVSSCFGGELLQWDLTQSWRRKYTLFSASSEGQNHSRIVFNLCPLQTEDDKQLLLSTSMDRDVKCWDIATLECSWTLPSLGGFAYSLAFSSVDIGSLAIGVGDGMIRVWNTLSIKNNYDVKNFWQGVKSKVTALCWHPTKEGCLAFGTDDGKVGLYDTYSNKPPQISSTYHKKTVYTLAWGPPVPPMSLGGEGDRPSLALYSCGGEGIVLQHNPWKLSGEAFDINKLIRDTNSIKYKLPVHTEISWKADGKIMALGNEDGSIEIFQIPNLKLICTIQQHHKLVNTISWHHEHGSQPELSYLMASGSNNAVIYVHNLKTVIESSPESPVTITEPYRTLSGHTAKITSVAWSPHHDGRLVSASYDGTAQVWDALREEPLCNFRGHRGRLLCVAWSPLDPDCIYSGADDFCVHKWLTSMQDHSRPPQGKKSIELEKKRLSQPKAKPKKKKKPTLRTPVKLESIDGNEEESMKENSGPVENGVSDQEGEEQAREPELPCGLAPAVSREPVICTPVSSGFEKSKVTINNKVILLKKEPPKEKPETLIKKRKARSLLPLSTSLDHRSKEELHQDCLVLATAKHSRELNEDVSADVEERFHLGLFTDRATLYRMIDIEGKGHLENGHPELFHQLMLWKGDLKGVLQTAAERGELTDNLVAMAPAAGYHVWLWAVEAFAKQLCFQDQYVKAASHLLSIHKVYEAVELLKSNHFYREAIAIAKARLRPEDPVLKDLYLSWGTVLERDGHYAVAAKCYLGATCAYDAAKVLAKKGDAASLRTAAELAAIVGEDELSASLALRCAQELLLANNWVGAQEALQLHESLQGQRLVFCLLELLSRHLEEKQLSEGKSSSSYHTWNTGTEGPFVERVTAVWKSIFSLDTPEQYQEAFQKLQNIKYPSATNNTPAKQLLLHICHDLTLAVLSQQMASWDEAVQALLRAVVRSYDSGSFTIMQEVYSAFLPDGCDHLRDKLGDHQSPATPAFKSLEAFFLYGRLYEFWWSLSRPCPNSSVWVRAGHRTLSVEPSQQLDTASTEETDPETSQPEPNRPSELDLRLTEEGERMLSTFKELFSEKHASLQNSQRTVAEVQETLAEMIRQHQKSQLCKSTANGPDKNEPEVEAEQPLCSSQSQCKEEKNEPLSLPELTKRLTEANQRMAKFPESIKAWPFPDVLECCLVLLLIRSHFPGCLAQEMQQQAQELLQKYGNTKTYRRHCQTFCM
Sequence of UniProt Q02790 (Q02790 whole entry, looked up): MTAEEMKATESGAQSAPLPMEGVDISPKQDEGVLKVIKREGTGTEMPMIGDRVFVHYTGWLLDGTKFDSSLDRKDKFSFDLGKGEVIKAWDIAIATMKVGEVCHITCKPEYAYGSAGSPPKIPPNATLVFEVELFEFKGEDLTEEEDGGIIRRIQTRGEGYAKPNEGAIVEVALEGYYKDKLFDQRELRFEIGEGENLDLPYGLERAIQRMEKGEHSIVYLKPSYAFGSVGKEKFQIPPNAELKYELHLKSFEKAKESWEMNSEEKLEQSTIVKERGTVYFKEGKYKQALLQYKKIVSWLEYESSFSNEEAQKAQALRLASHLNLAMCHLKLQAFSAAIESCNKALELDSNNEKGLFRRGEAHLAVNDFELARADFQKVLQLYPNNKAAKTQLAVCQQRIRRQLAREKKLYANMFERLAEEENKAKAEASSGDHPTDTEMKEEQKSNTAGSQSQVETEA
Sequence of UniProt P04035 (P04035 whole entry, looked up): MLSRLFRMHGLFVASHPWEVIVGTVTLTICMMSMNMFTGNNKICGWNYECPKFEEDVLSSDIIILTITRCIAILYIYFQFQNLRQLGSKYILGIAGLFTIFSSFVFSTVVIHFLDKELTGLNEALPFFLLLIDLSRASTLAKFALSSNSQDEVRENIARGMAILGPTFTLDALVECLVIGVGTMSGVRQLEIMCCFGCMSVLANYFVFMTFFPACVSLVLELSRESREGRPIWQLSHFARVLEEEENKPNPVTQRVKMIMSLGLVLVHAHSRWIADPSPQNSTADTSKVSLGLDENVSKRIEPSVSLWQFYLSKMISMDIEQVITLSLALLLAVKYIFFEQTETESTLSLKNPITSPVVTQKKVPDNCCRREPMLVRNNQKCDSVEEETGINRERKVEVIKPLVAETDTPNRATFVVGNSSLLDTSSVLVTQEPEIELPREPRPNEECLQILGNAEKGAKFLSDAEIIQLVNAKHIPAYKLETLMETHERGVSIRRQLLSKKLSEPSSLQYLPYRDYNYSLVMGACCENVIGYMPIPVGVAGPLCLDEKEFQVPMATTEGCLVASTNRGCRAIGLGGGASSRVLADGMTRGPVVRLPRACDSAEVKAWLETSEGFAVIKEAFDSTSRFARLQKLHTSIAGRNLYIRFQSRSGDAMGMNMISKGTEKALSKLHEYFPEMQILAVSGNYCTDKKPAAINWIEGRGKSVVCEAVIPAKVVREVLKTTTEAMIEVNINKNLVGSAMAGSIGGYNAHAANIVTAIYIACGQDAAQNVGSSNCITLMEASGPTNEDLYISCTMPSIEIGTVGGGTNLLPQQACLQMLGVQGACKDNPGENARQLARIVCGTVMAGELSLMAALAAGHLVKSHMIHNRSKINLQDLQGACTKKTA
Sequence of UniProt Q96JB3 (Q96JB3 whole entry, looked up): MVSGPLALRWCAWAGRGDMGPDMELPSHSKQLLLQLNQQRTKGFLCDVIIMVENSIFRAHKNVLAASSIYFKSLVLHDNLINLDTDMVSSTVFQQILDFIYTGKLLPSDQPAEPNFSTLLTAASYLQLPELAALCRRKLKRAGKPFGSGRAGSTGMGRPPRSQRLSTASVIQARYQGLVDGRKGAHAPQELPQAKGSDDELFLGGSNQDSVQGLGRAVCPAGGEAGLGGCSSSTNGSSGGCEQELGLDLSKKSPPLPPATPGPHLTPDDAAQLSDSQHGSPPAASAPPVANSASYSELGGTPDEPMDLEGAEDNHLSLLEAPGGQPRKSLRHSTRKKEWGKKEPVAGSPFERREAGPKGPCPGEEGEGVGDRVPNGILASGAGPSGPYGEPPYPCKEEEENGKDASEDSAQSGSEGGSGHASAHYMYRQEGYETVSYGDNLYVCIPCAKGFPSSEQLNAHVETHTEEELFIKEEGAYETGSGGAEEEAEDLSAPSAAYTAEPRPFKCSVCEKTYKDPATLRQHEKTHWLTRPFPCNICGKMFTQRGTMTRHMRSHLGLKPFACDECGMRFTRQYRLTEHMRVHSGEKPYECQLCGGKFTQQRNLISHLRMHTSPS
Sequence of UniProt Q7Z4H3 (Q7Z4H3 whole entry, looked up): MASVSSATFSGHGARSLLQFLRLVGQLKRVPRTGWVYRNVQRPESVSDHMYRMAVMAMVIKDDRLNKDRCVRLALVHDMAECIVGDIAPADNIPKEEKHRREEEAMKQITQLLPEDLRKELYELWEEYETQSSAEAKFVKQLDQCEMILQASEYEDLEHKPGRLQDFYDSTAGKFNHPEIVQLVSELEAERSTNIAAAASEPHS
Sequence of UniProt Q53GQ0 (Q53GQ0 whole entry, looked up): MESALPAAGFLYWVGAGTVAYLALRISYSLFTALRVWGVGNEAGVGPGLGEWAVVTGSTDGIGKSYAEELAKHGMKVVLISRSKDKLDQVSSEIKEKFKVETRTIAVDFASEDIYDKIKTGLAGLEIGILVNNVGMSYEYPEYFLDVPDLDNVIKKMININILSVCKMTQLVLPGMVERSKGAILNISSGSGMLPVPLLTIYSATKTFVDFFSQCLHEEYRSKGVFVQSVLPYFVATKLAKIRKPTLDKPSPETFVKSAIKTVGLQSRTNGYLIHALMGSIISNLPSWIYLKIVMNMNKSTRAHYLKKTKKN
Sequence of UniProt P09105 (P09105 whole entry, looked up): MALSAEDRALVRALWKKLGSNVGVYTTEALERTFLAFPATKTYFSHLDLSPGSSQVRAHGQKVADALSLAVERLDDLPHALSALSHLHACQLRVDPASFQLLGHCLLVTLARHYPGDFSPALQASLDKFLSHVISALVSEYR

Compound in this test: CCN(CC)Cc1ccc2cc(COC(=O)Nc3ccc(C(=O)NO)cc3)ccc2c1 [givinostat]
The test is described as follows: log2 fold change, soluble protein after heating vs DMSO (PISA); higher = thermal stabilisation; K562 cells, 10 uM, 30 min; active = over 0.2 and 3.5 SD of the protein, either way, in both replicates (recomputed). The gist of the method: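 Thermal stability values are relative to control samples and come from duplicates. They are expressed as log2 fold changes. For measurement, K562 cells (2×10^6 cells/mL) received 10 μM compound for 30 min, and aliquots were heated for 3 min over 48°C-58°C, pooled, and extracted at 4°C in PBS with 0.5% NP-40. Soluble protein, the supernatant after 21,000xg for 90 min, was quantified by TMTpro 16plex LC-MS/MS with equalised channel sums.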
With GNB2 (UniProt P62879), the log2 fold change was -0.019 (inactive).
The figure for GTF2B (UniProt Q00403) is 0.058 (inactive).
In the case of GTF2E1 (UniProt P29083) it was 0.091 (inactive); in that of GPX4 (UniProt P36969), -0.451 (active).
The figure for HMGB3 (UniProt O15347) is -0.016 (inactive); for GAPVD1 isoform 6 (UniProt Q14C86) it is 0.047 (inactive); for FNTB (UniProt P49356) it is -0.083 (inactive).
Regarding FKBP4 (UniProt Q02790), the log2 fold change was 0.012 (inactive).
In the case of IFRD1 (UniProt O00458) it was -0.154 (inactive); in that of IFT80 isoform 3 (UniProt Q9P2H3), -0.104 (inactive).
In the case of IFI30 (UniProt P13284) it was 0.018 (inactive); in that of GALNT1 (UniProt Q10472), 0.003 (inactive); in that of FUBP3 (UniProt Q96I24), -0.023 (inactive).
With ICMT (UniProt O60725), the log2 fold change was -0.037 (inactive).
The figure for GCC2 (UniProt Q8IWJ2) is 0.05 (inactive); for HIC2 (UniProt Q96JB3) it is -0.035 (inactive).
In the case of HRC (UniProt P23327) it was -0.059 (inactive); in that of HSD17B12 (UniProt Q53GQ0), -0.018 (inactive).
Turning to HMGCR isoform 3 (UniProt P04035), the log2 fold change was 0.034 (inactive).
In the case of GOLPH3 (UniProt Q9H4A6) it was -0.007 (inactive); in that of GEMIN5 (UniProt Q8TEQ6), -0.1 (inactive); in that of FUCA2 (UniProt Q9BTY2), -0.028 (inactive).
In the case of HNRNPH1 (UniProt P31943) it was 0.115 (inactive); in that of GNPAT (UniProt O15228), 0.022 (inactive).
As to GOPC (UniProt Q9HD26), the log2 fold change is 0.152 (inactive).
The figure for HPCAL1 (UniProt P37235) is -0.041 (inactive).
In the case of GTF2A2 (UniProt P52657) it was -0.044 (inactive); in that of GSK3A (UniProt P49840), -0.053 (inactive); in that of HBQ1 (UniProt P09105), -0.043 (inactive).
The figure for HOOK3 (UniProt Q86VS8) is 0.091 (inactive); for HEXA (UniProt P06865) it is -0.018 (inactive).
As for GGA2 (UniProt Q9UJY4), the log2 fold change is -0.03 (inactive).
The figure for HNRNPC isoform 2 (UniProt P07910) is 0.241 (inactive); for H2AFX (UniProt P16104) it is 0.328 (inactive); for HDDC2 (UniProt Q7Z4H3) it is -0.067 (inactive).
